Measurements: PubChem BioAssay AID1159580 (chemical genetic matrix, 2015)
Several values for one entry are separate records, joined by “and”; a condition that tells them apart may be missing. Equal entries are not always repeated. Hit rate of the full screen: of about 5,500 compounds, about 2,000 (36%) were called active. Inconclusive results (about 18%) are left out. Rule as the data show it: active = normalized growth mostly below about 0.91 (no sharp cut-off); inconclusive = no clear call, values can overlap the other calls; inactive = mostly above about 0.92. This is one part of the list.

Test: chemical genetic growth profiling, strain panel (AID 1159580);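 also: tested at 20 µM; growth read once vehicle control cultures reached saturation at 30 °C; 1 = growth at the plate median or of vehicle wells; lower values mean less growth of the strain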
Conditions: S. cerevisiae deletion strains, growth OD

Measured: normalized growth

CC1(C)O[C@@H]2CC3C4CCC5=CC(=O)C=C[C@]5(C)[C@@]4(F)[C@@H](O)C[C@]3(C)[C@]2(C(=O)CO)O1 (some centres not stated)
inactive: locus YAL013W, strain DEP1, active compounds read low 1.02 | locus YAL021C, strain ccr4, active compounds read low 0.99 | locus YAL026C, strain drs2, active compounds read low 1 | locus YAL030W, strain snc1, active compounds read low 0.996 | locus YBL061C, strain skt5, active compounds read low 0.98 | locus YBR009C, strain hhf1, active compounds read low 0.992 | locus YBR021W, strain FUR4, active compounds read low 0.946 | locus YBR023C, strain chs3, active compounds read low 0.993 | locus YBR171W, strain sec66, active compounds read low 1 | locus YBR229C, strain ROT2, active compounds read low 1.01 | locus YBR231C, strain swc5, active compounds read low 0.987 | locus YBR279W, strain paf1, active compounds read low 0.991 | locus YCL011C, strain gbp2, active compounds read low 1.02 | locus YCL016C, strain dcc1, active compounds read low 0.968 | locus YCL029C, strain bik1, active compounds read low 1 | locus YCL061C, strain MRC1, active compounds read low 1.01 | locus YCL069W, strain vba3, active compounds read low 1.01 | locus YCR088W, strain abp1, active compounds read low 1.01 | locus YDL005C, strain med2, active compounds read low 1 | locus YDL035C, strain GPR1, active compounds read low 1.01 | locus YDL040C, strain nat1, active compounds read low 0.988 | locus YDL074C, strain BRE1, active compounds read low 1.12 | locus YDL101C, strain DUN1, active compounds read low 1.01 | locus YDL134C, strain PPH21, active compounds read low 1.01 | locus YDL185W, strain tfp1, active compounds read low 1.01 | locus YDL192W, strain arf1, active compounds read low 1.01 | locus YDR001C, strain nth1, active compounds read low 1 | locus YDR069C, strain doa4, active compounds read low 0.998 | locus YDR101C, strain arx1, active compounds read low 0.992 | locus YDR137W, strain rgp1, active compounds read low 1.01 | locus YDR150W, strain NUM1, active compounds read low 1.02 | locus YDR159W, strain sac3, active compounds read low 0.928 | locus YDR162C, strain NBP2, active compounds read low 1.01 | locus YDR195W, strain ref2 0.954 | locus YDR297W, strain sur2, active compounds read low 0.997 | locus YDR318W, strain mcm21, active compounds read low 0.987 | locus YDR334W, strain swr1, active compounds read low 0.997 | locus YDR335W, strain msn5, active compounds read low 1.02 | locus YDR388W, active compounds read low 0.997 | locus YDR392W, strain spt3, active compounds read low 0.884 | locus YDR502C, strain sam2, active compounds read low 0.999 | locus YEL003W, strain gim4, active compounds read low 0.991 | locus YEL037C, strain rad23, active compounds read low 1.02 | locus YEL061C, strain CIN8 (second series), active compounds read low 1 | locus YEL061C, strain CIN8, active compounds read low 1.01 | locus YER015W, strain faa2, active compounds read low 0.991 | locus YER016W, strain bim1, active compounds read low 0.975 | locus YER110C, active compounds read low 0.998 | locus YER111C, strain swi4, active compounds read low 0.999 | locus YER155C, strain BEM2 (second series), active compounds read low 0.983 | locus YER155C, strain BEM2, active compounds read low 0.966 | locus YER167W, strain BCK2, active compounds read low 1.01 | locus YFR010W, strain ubp6, active compounds read low 1.01 | locus YGL078C, strain dbp3, active compounds read low 1 | locus YGL086W, strain mad1, active compounds read low 0.997 | locus YGL167C, strain pmr1, active compounds read low 0.988 | locus YGL173C, strain kem1, active compounds read low 0.98 | locus YGL227W, strain vid30, active compounds read low 1.01 | locus YGL240W, strain doc1, active compounds read low 0.953 | locus YGL248W, strain PDE1, active compounds read low 1.01 | locus YGL253W, strain hxk2, active compounds read low 1.02 | locus YGR078C, strain PAC10, active compounds read low 1.03 | locus YGR135W, strain pre9, active compounds read low 0.996 | locus YGR229C, strain SMI1, active compounds read low 1.02 | locus YGR252W, strain gcn5, active compounds read low 0.97 | locus YHR013C, strain ard1, active compounds read low 0.956 | locus YHR027C, strain rpn1, active compounds read low 1 | locus YHR030C, strain SLT2, active compounds read low 1.01 and 0.993 | locus YHR079C, strain IRE1 (second series), active compounds read low 0.989 | locus YHR079C, strain IRE1, active compounds read low 0.989 | locus YHR094C, strain hxt1, active compounds read low 0.994 | locus YHR129C, strain ARP1, active compounds read low 1.01 | locus YHR142W, strain chs7, active compounds read low 1.02 | locus YHR200W, strain rpn10, active compounds read low 0.995 | locus YIL066C, strain RNR3, active compounds read low 1.02 | locus YIL073C, strain SPO22, active compounds read low 1.05 | locus YIL125W, strain kgd1, active compounds read low 0.998 | locus YIR030C, strain dcg1, active compounds read low 1.01 | locus YJL092W, strain hpr5, active compounds read low 1 | locus YJL095W, strain BCK1 (second series), active compounds read low 1 | locus YJL095W, strain BCK1, active compounds read low 1.01 and 0.992 | locus YJL115W, strain asf1, active compounds read low 0.993 | locus YJL129C, strain trk1, active compounds read low 1.01 | locus YJL134W, strain LCB3, active compounds read low 1.01 | locus YJL154C, strain vps35, active compounds read low 0.999 | locus YJL164C, strain tpk1, active compounds read low 0.994 | locus YJL166W, strain qcr8, active compounds read low 0.996 | locus YJL168C, strain set2, active compounds read low 0.993 | locus YJL187C, strain SWE1 (second series), active compounds read low 1.02 | locus YJL187C, strain SWE1, active compounds read low 0.976 | locus YJR043C, strain POL32, active compounds read low 0.997 | locus YJR066W, strain TOR1, active compounds read low 0.947
